Test results reported in PubChem BioAssay (NCATS).
Where “and” joins values, the source holds several entries; their conditions need not be identical. Equal values may be shown once. Inconclusive results are not listed. Entries that show only a call come without a potency. Values without a mark were called inactive. Calls of active or inactive are those of the source. Unless noted, calls follow the shape of the dose curve; as a rule, active = well fitted curve in the direction sought with a large enough effect; inconclusive = small, poorly fitted or top-dose-only effect, or another doubt; inactive = no such curve, though single readings can be large; an effect the other way counts as inactive or inconclusive.

Key:
[1] = target: Calcium and integrin-binding protein 1 (Homo sapiens) (UniProt Q99828); assay: Primary qHTS for Identification of Calcium Integrin Binding Protein 1 (CIB1) Competitor (AID 1508620);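 also: GST tagged CIB1 binding a fluorescein labelled alphaIIb integrin peptide tracer; top concentration of the series differs between compounds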
Outline: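 Fluorescence polarization competition: CIB1-GST (1 uM final) preincubated with compound 15 min at room temperature, then FITC-labeled alphaIIb peptide (100 nM final) added for another 15 min. Polarization read at Ex 480/Em 540.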

[2] = target: Cytochrome P450 2D6 (Homo sapiens) (UniProt P10635); assay: Cytochrome P450 family 2 subfamily D member 6 (CYP2D6) small molecule antagonists: luciferase biochemical (cell-free) qHTS assay (AID 1645840; active = well fitted curve in the direction sought with a large enough effect in the repeat runs; an effect the other way counts as inactive or inconclusive; also: nearly all actives have a fitted effect of over 55% in size; also: potency is read from the fitted curve at half-maximal effect)
Outline: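 P450-Glo CYP2D6 system: proluciferin substrate converted by enzyme to luciferin, read by luminescence proportional to activity. Enzyme-substrate mix with compound 10 min at room temperature, then NADPH regeneration 1 h before detection reagent.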

[3] = Primary qHTS for inhibitors of nuclear receptor binding SET domain protein 2 (NSD2) in an isogenic RCH-ACV NSD2 p.E1099K mutant (9B) (AID 1645876); also: nearly all actives have a fitted effect of over 70% in size; also: potency is read from the fitted curve at half-maximal effect
[4] = target: Cytochrome P450 2C9 (Homo sapiens) (UniProt P11712); assay: Cytochrome P450 family 2 subfamily C member 9 (CYP2C9) small molecule antagonists: luciferase biochemical (cell-free) qHTS assay (AID 1645842; active = well fitted curve in the direction sought with a large enough effect in the repeat runs; an effect the other way counts as inactive or inconclusive; also: nearly all actives have a fitted effect of over 55% in size; also: potency is read from the fitted curve at half-maximal effect)
Outline: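 P450-Glo CYP2C9 system: proluciferin substrate with enzyme in mix containing 0.4% BSA, 10 min at room temperature, then NADPH regeneration solution added and incubated 1 h at 37C. Detection reagent stopped reaction; luminescence read after 20 min as RLU.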

[5] = target: Cytochrome P450 3A4 (Homo sapiens) (UniProt P08684); assay: Cytochrome P450 family 3 subfamily A member 4 (CYP3A4) small molecule antagonists: luciferase qHTS assay (AID 1645841; active = well fitted curve in the direction sought with a large enough effect in the repeat runs; an effect the other way counts as inactive or inconclusive; also: nearly all actives have a fitted effect of over 45% in size; also: potency is read from the fitted curve at half-maximal effect)
Outline: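 P450-Glo CYP3A4 enzyme with proluciferin substrate was preincubated with DMSO-dissolved compounds for 10 min at room temperature. NADPH regeneration solution started a 1 h reaction. Detection reagent stopped it, and luminescence was read after 20 min.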

Cytochrome P450 2D6 (Homo sapiens), sequence (P10635 whole entry, looked up): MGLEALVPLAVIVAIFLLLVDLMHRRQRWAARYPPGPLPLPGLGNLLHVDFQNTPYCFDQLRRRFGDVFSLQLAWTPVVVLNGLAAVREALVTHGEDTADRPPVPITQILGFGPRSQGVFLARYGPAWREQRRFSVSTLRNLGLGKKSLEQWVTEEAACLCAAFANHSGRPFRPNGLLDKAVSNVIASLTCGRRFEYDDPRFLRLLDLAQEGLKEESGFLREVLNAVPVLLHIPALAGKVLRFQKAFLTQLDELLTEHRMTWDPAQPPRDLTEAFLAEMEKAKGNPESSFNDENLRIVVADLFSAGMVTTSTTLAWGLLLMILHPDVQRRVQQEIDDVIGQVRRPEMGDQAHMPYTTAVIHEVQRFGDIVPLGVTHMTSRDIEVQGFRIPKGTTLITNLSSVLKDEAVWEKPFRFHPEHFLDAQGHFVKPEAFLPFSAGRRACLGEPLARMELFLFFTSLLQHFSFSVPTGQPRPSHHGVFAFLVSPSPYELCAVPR
Calcium and integrin-binding protein 1 (Homo sapiens), sequence (Q99828 whole entry, looked up): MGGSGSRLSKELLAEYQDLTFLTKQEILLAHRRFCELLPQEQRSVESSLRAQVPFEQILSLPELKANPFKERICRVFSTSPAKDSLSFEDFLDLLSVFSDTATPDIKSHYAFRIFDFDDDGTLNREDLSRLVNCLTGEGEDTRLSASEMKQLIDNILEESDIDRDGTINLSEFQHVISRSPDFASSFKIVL
Cytochrome P450 2C9 (Homo sapiens), sequence (P11712 whole entry, looked up): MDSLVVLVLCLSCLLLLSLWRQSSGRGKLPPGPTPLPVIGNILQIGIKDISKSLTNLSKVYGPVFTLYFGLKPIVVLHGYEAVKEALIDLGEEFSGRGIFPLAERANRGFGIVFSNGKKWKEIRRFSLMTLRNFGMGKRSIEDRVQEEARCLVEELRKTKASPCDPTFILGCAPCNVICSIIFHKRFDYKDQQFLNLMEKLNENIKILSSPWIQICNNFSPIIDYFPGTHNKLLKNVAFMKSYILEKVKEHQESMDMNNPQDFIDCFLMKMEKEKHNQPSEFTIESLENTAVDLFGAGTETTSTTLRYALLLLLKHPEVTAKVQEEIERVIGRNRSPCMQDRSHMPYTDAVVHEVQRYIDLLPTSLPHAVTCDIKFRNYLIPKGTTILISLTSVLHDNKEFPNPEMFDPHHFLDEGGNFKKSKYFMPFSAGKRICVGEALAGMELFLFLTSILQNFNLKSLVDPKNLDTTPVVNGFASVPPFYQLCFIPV
Cytochrome P450 3A4 (Homo sapiens), sequence (P08684 whole entry, looked up): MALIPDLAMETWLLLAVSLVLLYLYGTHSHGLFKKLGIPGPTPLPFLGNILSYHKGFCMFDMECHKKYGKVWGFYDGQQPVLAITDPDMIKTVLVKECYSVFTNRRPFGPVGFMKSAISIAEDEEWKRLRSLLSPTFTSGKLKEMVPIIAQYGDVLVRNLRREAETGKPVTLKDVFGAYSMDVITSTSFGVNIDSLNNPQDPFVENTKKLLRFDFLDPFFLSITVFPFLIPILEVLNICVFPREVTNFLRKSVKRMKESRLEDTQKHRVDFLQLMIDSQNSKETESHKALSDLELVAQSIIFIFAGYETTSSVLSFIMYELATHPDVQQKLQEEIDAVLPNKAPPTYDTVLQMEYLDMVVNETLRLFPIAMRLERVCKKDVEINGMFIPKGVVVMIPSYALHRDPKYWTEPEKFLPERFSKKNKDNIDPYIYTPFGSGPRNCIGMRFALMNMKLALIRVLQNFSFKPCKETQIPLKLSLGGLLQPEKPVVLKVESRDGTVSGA

c1ccc(-c2csc(N3CCOCC3)n2)cc1
Potency [1]: inactive
Potency [2]: inactive
Potency [3]: inactive

Cc1ncc(CCCN(C)C)cc1Nc1ncc2c(n1)-c1ccc(C(F)(F)F)cc1NC(=S)C2
Potency [1]: inactive
Potency [2]: 13.5 µM (active)
Potency [3]: 91.6 nM (active)

O=C(O)Cc1ccc2oc(-c3ccc(NC(=O)/C=C/c4ccc(Br)cc4)c(F)c3)nc2c1
Potency [1]: inactive
Potency [2]: inactive
Potency [3]: inactive

Cc1cc(OCc2nc(-c3ccccc3Cl)cs2)ccc1OCC(=O)O
Potency [1]: inactive
Potency [2]: inactive
Potency [3]: inactive

Nc1nc(-n2cc(C(=O)O)c(=O)c3cc(F)c(N4CC(O)C4)c(Cl)c32)c(F)cc1F
Potency [1]: inactive
Potency [2]: inactive
Potency [3]: inactive

O=C(NCc1ccc(F)cc1)C(=O)c1c[nH]c2ccccc12
Potency [1]: inactive
Potency [4]: 1.9 µM (active)

Cc1ccc(NC(=O)c2ccc(CN3CC[C@H](N(C)C)C3)c(C(F)(F)F)c2)cc1Nc1nccc(-c2cncnc2)n1
Potency [1]: inactive
Potency [5]: 1.69 µM (active)
Potency [3]: 8110 nM (active)

Cn1nnc(-c2ccc(-c3ccc(N4C[C@H](CO)OC4=O)cc3F)cn2)n1
Potency [1]: inactive
Potency [2]: inactive
Potency [3]: inactive

COc1cc2ncnc(Nc3cccc(O)c3)c2cc1OC
Potency [1]: inactive
Potency [2]: inactive
Potency [3]: 2900 nM (active)

CN(C)C(=O)NC1CCC(CCN2CCN(c3cccc(Cl)c3Cl)CC2)CC1 (stereo not given)
Potency [1]: inactive
Potency [2]: 12 µM (active)
activity change, negative = viability loss [3]: 3.61% [at 9.23 µM]

Cc1ccccc1NC(=O)Nc1ccc(CC(=O)N(C)[C@@H](CC(C)C)C(=O)NCC[C@H](NC(=O)[C@@H]2CCCN2S(=O)(=O)c2cc(Cl)cc(Cl)c2)C(=O)O)cc1
Potency [1]: inactive
Potency [2]: inactive
Potency [3]: inactive

CN(C)CC1CCOC1(c1ccccc1)c1ccccc1 (stereo not given)
Potency [1]: inactive
Potency [2]: 2.24 µM (active)
Potency [3]: inactive

Cc1[nH]c2ccccc2c1CCNC(=O)c1ccccc1F
Potency [1]: inactive
Potency [2]: 21.3 µM (active)
Potency [3]: inactive

Cc1c(C(=O)Nc2ccc(N3CC(C)OC(C)C3)nc2)cccc1-c1ccc(OC(F)(F)F)cc1 (stereo not given)
Potency [1]: inactive
Potency [4]: inactive

CCOCCn1nc(CC)c2nc(N3CCC(C(=O)O)CC3)nc(Nc3cc(C)ccn3)c21
Potency [1]: inactive
Potency [2]: inactive
Potency [3]: inactive

CCOC(=O)Nc1cc(-c2ccc(C)c(NS(C)(=O)=O)c2)nn2c(C)nnc12
Potency [1]: inactive
Potency [2]: inactive
Potency [3]: 728 nM (active)

CCN1CCN(Cc2ccc(NC(=O)c3ccc(C)c(NC(=O)c4cncc(-c5cccs5)c4)c3)cc2C(F)(F)F)CC1
Potency [1]: inactive
Potency [2]: 3.38 µM (active)
Potency [3]: 45.9 nM (active) and 166 nM (active)

C=CC(=O)Nc1cc(Nc2ncc(Cl)c(-c3c[nH]c4ccccc34)n2)c(OC)cc1N(C)CCN(C)C
Potency [1]: inactive
Potency [4]: 9.52 µM (active)

C=CC(=O)Nc1cccc(Nc2nc(Nc3ccc(N4CCN(C(C)=O)CC4)cc3OC)ncc2C(F)(F)F)c1
Potency [1]: inactive
Potency [2]: inactive
Potency [3]: 3.65 µM (active) and 4.17 µM (active)

CCCCNc1ccc(-c2ccc(CN3CCOCC3)cn2)c(NC2CCC(O)CC2)c1 (stereo not given)
Potency [1]: inactive
Potency [5]: inactive

CCOC(=O)CCN(C(=O)c1ccc2c(c1)nc(CNc1ccc(C(=N)N)cc1)n2C)c1ccccn1
Potency [1]: inactive
Potency [2]: inactive
Potency [3]: inactive

O=c1[nH]ccc2cc(OC3CCNCC3)ccc12
Potency [1]: inactive
Potency [4]: inactive

CN(C)c1nc(NC2CCC(NC(=O)c3ccc(F)c(F)c3)CC2)nc2ccccc12 (stereo not given)
Potency [1]: inactive
Potency [2]: 5.35 µM (active)
Potency [3]: 6490 nM (active)

CCNC(=O)Nc1ccc(-c2nc3c(c(N4CCOC[C@@H]4C)n2)CCN(c2ncccn2)C3)cc1
Potency [1]: inactive
Potency [2]: 10.7 µM (active)
Potency [3]: 72.8 nM (active)

CC(C)(C)OC(=O)N1CCC(OCc2nc(-c3ccncc3)no2)CC1
Potency [1]: inactive
Potency [2]: inactive
Potency [3]: inactive

COc1ccc(N2CCOCC2)c2sc(NC(=O)N3CCC(C)(O)CC3)nc12
Potency [1]: inactive
Potency [2]: 16.9 µM (active)
Potency [3]: inactive

CC(=O)NC1=NN(C(C)=O)C(C)(c2ccccc2)S1 (stereo not given)
Potency [1]: inactive
Potency [2]: inactive
Potency [3]: 4590 nM (active)

COc1cccc(Nc2ncnn3ccc(CN4CC[C@@H](N)[C@H](O)C4)c23)c1
Potency [1]: inactive
Potency [2]: 9.52 µM (active)
Potency [3]: 4680 nM (active)

Cc1ccc(S(=O)(=O)Cc2nc(-c3ccc(C(=O)NCc4cccnc4)cc3)oc2C)cc1
Potency [1]: inactive
Potency [2]: inactive
Potency [3]: 13.2 nM (active)

Cc1cnc(NC(=O)Nc2cc(Br)c(C)cc2OCC2CNCCO2)cn1 (stereo not given)
Potency [1]: inactive
Potency [2]: 12 µM (active)
Potency [3]: 649 nM (active)
